Screening results from PubChem.
An excerpt weighted towards active compounds, which were near 22% of everything screened.
Shiga inhibitor – A qHTS for Small Molecule Inhibitors of Shiga Toxin; Vero cells, Shiga toxin protein synthesis inhibition reporter; AID 2315, 2010; 290,000 tested, 9.2% active; inhibition, % at 38.7 µM; in the data active = inhibition mostly above about 28%, no sharp cut-off; inactive = mostly below about 43%; note: 0% is about no effect
Pf growth 48h – Primary qHTS for delayed death inhibitors of the malarial parasite plastid, 48 hour incubation. P. falciparum luciferase growth in erythrocytes, 48 h. Potency, µM (series often up to 28.7 µM), inactives show at the highest dose activity change, negative = inhibition, most hits filed as inhibitors. 310,000 tested, 5.9% active. AID 504832, 2011; note: potency is the fitted concentration of half-maximal effect; % is set by controls: 0 for no effect and ±100 for the full control effect
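Compounds are pin-transferred into medium, infected erythrocytes (2% hematocrit, 0.1% parasitemia final) are added, and plates sit one parasite generation at 37 C in 5% CO2. Detection reagent is then added and luminescence measured.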
LmPK inh – qHTS Assay for Inhibitors of Leishmania Mexicana Pyruvate Kinase (LmPK). 290,000 tested, 0.37% active. AID 1721, 2009. purified LmPK, Kinase-Glo ATP luminescence, 1 h. Potency, µM (doses to about 57.5 µM), inactives show at the highest dose activity change, negative = inhibition, most hits filed as inhibitors. Q27686; note: potency is the fitted concentration of half-maximal effect; % is set by controls: 0 for no effect and ±100 for the full control effect
Target sequence (Q27686 whole entry, looked up): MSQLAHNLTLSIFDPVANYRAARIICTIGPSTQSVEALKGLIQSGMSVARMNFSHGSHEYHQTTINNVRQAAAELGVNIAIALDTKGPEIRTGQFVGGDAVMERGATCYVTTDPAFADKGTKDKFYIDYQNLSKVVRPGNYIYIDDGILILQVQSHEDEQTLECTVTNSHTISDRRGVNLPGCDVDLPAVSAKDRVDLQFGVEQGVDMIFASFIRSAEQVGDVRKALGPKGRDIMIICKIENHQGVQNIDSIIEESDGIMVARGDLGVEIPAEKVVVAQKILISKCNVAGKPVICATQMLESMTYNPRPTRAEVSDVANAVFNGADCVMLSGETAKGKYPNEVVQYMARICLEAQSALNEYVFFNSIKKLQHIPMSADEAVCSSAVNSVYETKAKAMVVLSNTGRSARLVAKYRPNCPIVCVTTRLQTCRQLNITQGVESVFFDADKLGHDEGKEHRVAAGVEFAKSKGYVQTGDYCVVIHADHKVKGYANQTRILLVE
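Purified LmPK (0.1 nM) converted ADP (0.1 mM) to ATP with PEP (0.5 mM) in imidazole buffer pH 7.2 with KCl and MgCl2, 1 h at room temperature. ATP was read by Kinase-Glo luminescence; data normalized to uninhibited and no-enzyme controls.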
Cycloheximide cs – Cycloheximide Counterscreen for Small Molecule Inhibitors of Shiga Toxin; cell reporter, cycloheximide protein synthesis inhibition counterscreen; max response, %; 300,000 tested, 12% active; in the data active = max response mostly above about 13%, no sharp cut-off; inactive = mostly below about 14%; note: read at 38.3 µM for the half of the compounds with a filed dose; 0% is about no effect
Pf growth 96h – Primary qHTS for delayed death inhibitors of the malarial parasite plastid, 96 hour incubation | Potency, µM (titrated, usually from 28.7 µM), for inactives: at the highest dose activity change, negative = inhibition, usual class: inhibitors | AID 504834, 2011 | 320,000 tested, 6.9% active | P. falciparum luciferase reporter growth, 96 h; note: potency is the fitted concentration of half-maximal effect; % is set by controls: 0 for no effect and ±100 for the full control effect
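Compounds incubated with erythrocytes infected by luciferase-expressing P. falciparum (2% hematocrit, 0.05% parasitemia final) for 96 hours, 37 C in 5% CO2. Growth inhibition scored as decreased luciferase luminescence.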
* = called active by the depositor; i = inactive; ? = inconclusive; . = no result shown; [ ] = dose if it differs, or a comment. Unless noted, calls come from the whole dose curve; as a rule, active = well fitted inhibition curve with a large enough effect; inconclusive = small, poorly fitted or top-dose-only effect, or another doubt; inactive = no such curve, though single readings can be large or run the other way.

SMILES | Shiga inhibitor | Pf growth 48h | LmPK inh | Cycloheximide cs | Pf growth 96h
Cc1ccc(C(=O)CSc2n[nH]c(C)n2)cc1 | 86* | 0% | -1% | 30* | 31%
CN(Cc1ccccc1)C1=CC(=[N+]2CCCCC2)CC(C)(C)C1 | -4 | 0.37µM* | -2% | 8 | 0.33µM*
COc1ccccc1NC(=O)CSc1nnc(C)n1CCc1ccccc1 | -2 | ? | 5% | 1 | 10µM*
O=C(CN(C(=O)CCC(=O)Nc1nccs1)c1ccc2c(c1)OCO2)NCc1ccccc1 | 4 | ? | -4% | 4 | 15%
O=C(Nc1cccc2nsnc12)c1ccc2c(c1)OCCO2 | 108* | 156% | ? | 30* | 15%
Cc1cccc(NC(=O)CCNS(=O)(=O)c2cc(Br)cnc2N)c1C | -2 | 17% | 1% | 3 | 4%
CC(NCc1ccc([N+](=O)[O-])cc1)C1COc2ccccc2O1 (configuration not stated) | 6 | . | -4% | -3 | 0%
CC(=O)NCc1ccc(-c2csc(N)n2)s1 | 18 | 16% | -1% | 8 | -1%
Fc1ccc(-c2csc(N3CCSCC3)n2)cc1 | 98* | i | -2% | 32* | 106%
CCOc1ccc(NC(=O)n2ncc3c(C)cccc32)cc1 | 48* | 178% | -6% | 30* | 1%
CC(=O)Nc1ccc(NC(=O)c2ccc(CN3CCc4ccccc4C3)cc2)cc1 | -8 | ? | 3% | -1 | 9.3µM*
CC(C)CC(NC(=O)/C(=C/c1ccco1)NC(=O)c1ccc(Br)o1)C(=O)O (configuration not stated) | -3 | -7% | 11% | -3 | 8%
CC1C(=O)Nc2ccc(S(=O)(=O)N3CCCCCC3)cc21 (configuration not stated) | . | ? | . | . | -20%
O=C(c1cc(-c2ccc(Cl)cc2)on1)N1CCc2ccccc2C1 | -9 | 3% | 1% | -3 | 18%
O=C1C(Cl)=C(Nc2cccc(O)c2)C(=O)N1Cc1ccccc1 | -5 | -24% | 1% | 1 | 4.7µM*
NS(=O)(=O)c1cc(C(=O)Nc2ccc3c(c2)OCCCO3)ccc1Cl | 58* | 57% | -6% | 19* | 33%
CCN1C(=O)[C@@H]2[C@@H](c3ccc(-c4ccc5c(c4)OCO5)c(OC)c3)N3CCCC[C@@]3(C(=O)OC)[C@@H]2C1=O | . | 4.7µM* | . | . | 12µM*
COCCn1c(C)cc(C(=O)COc2cccnc2[N+](=O)[O-])c1C | 53* | 42% | 0% | 32* | -13%
O=C(Nc1cccc(C(F)(F)F)c1)c1cncs1 | 12 | -4% | -3% | 7 | -1%
COc1ccccc1NC(=O)c1ccc2[nH]c(C)c(C)c2c1 | 128* | 3%[0.00184 µM] | 0% | 40* | 62%
CC(C)(C)c1cc(CN2CCCCC2)cc(C(C)(C)C)c1O | -11 | -10% | -1% | -2 | .
Cc1cc(S(=O)(=O)N2CCCCC2CCNC(=O)C(=O)NC2CC2)ccc1F (configuration not stated) | . | -16% | . | . | ?
Cc1nn(CC(=O)OCC(=O)Nc2ccccc2[N+](=O)[O-])c(C)c1[N+](=O)[O-] | -9 | 11% | -2% | -4 | 29%
Cn1c(Cn2c(=O)sc3ccccc32)nnc1SCC(=O)Nc1ccc(Cl)cc1 | -4 | 2% | 5% | -2 | 10µM*
CCOC(=O)C1=C(C)NC(C)=C(C(=O)OCC)C1c1ccc([N+](=O)[O-])s1 | -2 | ? | 9% | 1 | 13µM*
O=C1/C(=C/c2ccccc2)Nc2ccccc21 | 23 | ? | -16% | 0 | 3.7µM*
CC(=O)c1cccc(CN2CCC(CO)(CCOc3ccccc3)CC2)c1 | 7 | -21% | -1% | 5 | ?
CCOC(=O)C1=C(C)NC2=C(C(=O)CC(C)(C)C2)C1c1ccc(O)c(OCC)c1 (configuration not stated) | 4 | ? | -1% | 11 | -22%
COc1ccc(NC(=O)N2CCC3(CC2)OCCO3)cc1 | 35 | 24% | 0% | 27* | ?
